Assay outcomes deposited in PubChem BioAssay by several laboratories.
Shown are actives, neighbours in structure and some others; about 4.5% of the full set was active somewhere.
Jurkat NFkB inh = inhibitors of induced NF-kB luciferase reporter, primary screen, TCR NF-kB activation inhibitor project, cell-based, luminescence, uHTS | 0.53% of 330,000 active | AID 435003, 2010 | Jurkat, PMA/ionomycin-induced NF-kB luciferase reporter | inhibition, % at 4 µM; in the data active means inhibition above about 50%
697 NFkB inh = inhibitors of PMA/ionomycin-induced NF-kB reporter, 697 cells, primary screen, B-cell NF-kB inhibitor project, cell-based, luminescence, uHTS | 697 B-cell NF-kB luciferase reporter, 16 h | inhibition, % at 4 µM | 0.33% of 330,000 active | AID 435022, 2010; in the data active means inhibition above about 35%
CSC inhib = cancer stem cell viability inhibitors, primary screen, luminescence | cancer stem cell-like cells viability | inhibition, % at 7.5 µM | 1.1% of 300,000 active | AID 2717, 2010; in the data active means inhibition above about 75%; tested in HMLE shEcad cells
Gli-Sufu block = Gli-Sufu pathway antagonists, primary screen, luciferase luminescence, Sufu-KO-LIGHT cells, uHTS; Sufu-KO-LIGHT fibroblasts, Gli luciferase reporter luminescence; inhibition, % at 5 µM; 0.74% of 340,000 active;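 active means inhibition above about 55%, limit read from the data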;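 further: 0% = DMSO-treated cells and 100% = wells with medium but no cells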
Beta apoptosis = inhibitors of cytokine-induced beta cell apoptosis, primary screen, luminescence; protection from apoptosis, % (concentration not given with the values); 0.8% of 300,000 active; INS-1E cytokine-induced death, ATP luminescence, 48 h; percent of positive-control rescue, neutral wells zero; AID 435005, 2010;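 active means Every replicate reaches about 75%, or at least half do and their mean reaches it too, limit read from the data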;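 further: 0% = cytokine-treated negative control wells and 100% = positive control rescue; higher means more ATP so stronger rescue from cytokine killing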
Mdm2-MdmX inh = inhibitors of human Mdm2-MdmX association, primary screen, cell-based, luminescence, split luciferase, SaOS-2, uHTS | inhibition, % at 8 µM | 3% of 330,000 active | Protein Mdm4 (Homo sapiens) + E3 ubiquitin-protein ligase Mdm2 (Homo sapiens), … | SaOS-2 split-luciferase Mdm2/MdmX complementation;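 active means inhibition of at least 50% at 8 µM in the primary screen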
Target sequence (O15151 whole entry, looked up): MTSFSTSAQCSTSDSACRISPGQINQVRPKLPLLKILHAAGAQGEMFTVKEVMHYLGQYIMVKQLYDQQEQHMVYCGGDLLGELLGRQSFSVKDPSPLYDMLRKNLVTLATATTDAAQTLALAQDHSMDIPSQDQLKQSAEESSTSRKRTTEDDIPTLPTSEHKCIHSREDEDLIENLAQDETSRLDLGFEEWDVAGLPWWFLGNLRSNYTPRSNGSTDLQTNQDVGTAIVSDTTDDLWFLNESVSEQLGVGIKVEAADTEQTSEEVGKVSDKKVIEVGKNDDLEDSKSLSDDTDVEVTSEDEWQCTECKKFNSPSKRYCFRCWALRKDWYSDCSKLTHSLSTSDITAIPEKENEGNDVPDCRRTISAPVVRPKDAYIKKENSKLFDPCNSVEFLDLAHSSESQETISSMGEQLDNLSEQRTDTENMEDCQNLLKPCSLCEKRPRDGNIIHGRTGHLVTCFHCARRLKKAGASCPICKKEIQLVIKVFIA
Target sequence (Q00987 whole entry, looked up): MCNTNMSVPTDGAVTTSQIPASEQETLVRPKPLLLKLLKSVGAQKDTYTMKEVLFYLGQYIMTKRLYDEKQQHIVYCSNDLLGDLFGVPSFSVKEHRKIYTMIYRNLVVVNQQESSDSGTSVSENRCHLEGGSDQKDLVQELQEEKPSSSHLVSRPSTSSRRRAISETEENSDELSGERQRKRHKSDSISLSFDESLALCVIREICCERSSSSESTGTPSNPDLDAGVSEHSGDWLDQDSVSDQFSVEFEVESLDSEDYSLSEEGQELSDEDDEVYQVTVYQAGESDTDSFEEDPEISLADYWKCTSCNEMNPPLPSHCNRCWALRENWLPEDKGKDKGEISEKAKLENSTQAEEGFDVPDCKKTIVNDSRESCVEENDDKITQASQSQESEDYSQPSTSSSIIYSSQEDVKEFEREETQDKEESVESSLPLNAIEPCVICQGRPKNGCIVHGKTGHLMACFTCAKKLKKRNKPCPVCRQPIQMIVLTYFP
Jurkat NFkB conf = PMA/ionomycin-induced NF-kB reporter inhibitors, Jurkat retest, confirmation, T-cell NF-kB inhibitor project, cell-based, luminescence, single concentration; Jurkat NF-kB luciferase, 16 h; shares compounds with Jurkat NFkB inh; 27% of 2,700 active; inhibition, % at 4 µM;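 active means inhibition reaching about 45% at 4 µM in either replicate, limit read from the data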;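 further: plate controls were PMA/ionomycin stimulated DMSO wells for no effect and unstimulated DMSO wells for full effect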
697 NFkB conf = PMA/ionomycin-induced NF-kB reporter inhibitors, 697 retest, confirmation, B-cell NF-kB inhibitor project, cell-based, luminescence, single concentration | shares compounds with 697 NFkB inh | 697 B-cell NF-kB luciferase, 16 h | inhibition, % at 4 µM | 35% of 2,000 active | AID 449746, 2010; in the data active means inhibition mostly above about 28%, no sharp cut-off; inactive means mostly below about 22%
Mdm2-MdmX conf = Mdm2-MdmX complex disruptors, retested hits, confirmation, luminescence, single concentration; shares compounds with Mdm2-MdmX inh; Mdm2-MdmX binding, luminescent assay; inhibition, % at 8 µM; 55% of 10,000 active; in the data active means inhibition above about 40%
FLuc counter = full-length luciferase signal inhibition, confirmation, counter-screen for Mdm2/MdmX interaction inhibitor project, cell-based, single concentration, SaOS-2. shares compounds with Mdm2-MdmX inh. SaOS-2 full-length luciferase counterscreen, luminescence. inhibition, % at 8 µM. 77% of 6,200 active. AID 504607, 2011;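 active means mean inhibition at 8 µM reaching about 37%, which flags the compound as non-specific, limit read from the data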;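 further: p53-null SaOS-2 cells with luciferase driven by a doxycycline-inducible promoter; compound on cells about two nights before reading with doxycycline added after day one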
An asterisk follows results filed as active; ? = inconclusive; nt = no result given.

SMILES | Jurkat NFkB inh | 697 NFkB inh | CSC inhib | Gli-Sufu block | Beta apoptosis | Mdm2-MdmX inh | Jurkat NFkB conf | Mdm2-MdmX conf | FLuc counter | others
CCC1CCCCN1CCCNC(=O)c1ccc2nc(N3CCCCC3)sc2c1 (centres undefined) | -93 | -298 | 8 | -5 | -2 | 16 | nt | nt | nt | 697 NFkB conf=-310
CN(C)S(=O)(=O)c1ccc(NC(=O)N2CCN(c3ccccc3)CC2)cc1 | -9 | 46* | -1 | 23 | 0 | 12 | nt | nt | nt | 697 NFkB conf=29*
CC(NC(=O)[C@H](Cc1c[nH]c2ccccc12)NC(=O)[C@@H]1Cc2ccccc2CN1)c1ccccc1 (some centres undefined) | 7 | 18 | 6 | 7 | -6 | 19 | nt | nt | nt
COc1ccccc1/C=N/NC(=O)C(=O)Nc1ccccc1OC(F)(F)C(F)F | 10 | 17 | -5 | 16 | 1 | 22 | nt | nt | nt
CC1=CC(=O)C(C(C)C)=C/C1=N/OS(=O)(=O)c1ccccc1 | 81* | -82 | ? | -6 | 105* | 100* | 0 | 35 | 42*
COc1cc(OC)cc(C(=O)Nc2ccc(N3CCN(C(=O)c4cccs4)CC3)cc2)c1 | 64* | -63 | 14 | 6 | 19 | 63* | 20 | 70* | 69*
O=Cc1cn(-c2ccccc2)nc1-c1ccccc1 | -22 | -5 | 4 | -35 | nt | 17 | nt | nt | nt
O=C(O)c1ccccc1NC(=O)C(Cc1ccccc1)N1C(=O)c2ccccc2C1=O (centres undefined) | 4 | 8 | -3 | 1 | -5 | 12 | nt | nt | nt
COc1ccc(NC(=O)c2nc(S(=O)(=O)Cc3cccc(C)c3)ncc2Cl)c(OC)c1 | 54* | -243 | 28 | 1 | -2 | 85* | 0 | 70* | 23
O=C(Nc1ccc(Br)cc1F)c1ccc2c(c1)OCCO2 | -161 | -212 | 28 | -175 | -2 | -126 | -92 | nt | nt
Cc1cc(NCCCn2ccnc2)n2ncc(-c3ccc(Cl)cc3)c2n1 | -215 | -168 | 42 | -17 | 15 | 60* | -101 | 86* | 52*
CCOc1ccccc1N1CCN(C(=O)c2cc3ccccc3cc2OC)CC1 | 57* | -46 | nt | 11 | nt | 57* | 8 | 80* | 69*
C(=N\Nc1nc2ccccc2s1)/c1ccccn1 | 84* | 22 | 94* | 75* | nt | 94* | 73* | 95* | 48*
O=C(NC1CCCCC1)C1CC(=O)N(Cc2ccccc2)C1 (centres undefined) | -5 | -2 | -10 | 16 | 7 | 8 | nt | nt | nt
O=[N+]([O-])c1ccc(Cl)c(/C=N/n2c(COc3ccccc3)n[nH]c2=S)c1 | 10 | -29 | 60 | 5 | 5 | 26 | nt | nt | nt
CC1CCN(S(=O)(=O)c2ccc3c(c2)C(=NO)c2cc(S(=O)(=O)N4CCC(C)CC4)ccc2-3)CC1 | 96* | 97* | 113* | -5 | 104* | 100* | 17 | 100* | 0 | 697 NFkB conf=93*
Nc1ncnc(NC2CCS(=O)(=O)C2)c1[N+](=O)[O-] (centres undefined) | -4 | 1 | -19 | -21 | -20 | 33 | nt | nt | nt
COc1ccc(S(=O)(=O)/N=C2\C=C(Nc3ccc(O)cc3)C(=O)c3ccccc32)cc1 | 74* | 9 | nt | 95* | 111* | 100* | 83* | 94* | 7
